High-throughput results as filed in PubChem.
CtBP-E1A inh: qHTS Assay for Inhibitors of the CtBP/E1A Interaction; AlphaScreen GST-E1A/His-CtBP binding, 1536-well; stronger effect = lower value; activity change, % (concentration not given with the values); hit rate 0.49% among 340,000; in the data active = activity change below about -65%; inconclusive = mostly about -30% to -63%; also: % is scaled to controls: 0 for no effect and ±100 for the full control effect
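In 5 uL wells, 23 nL compound meets equimolar GST-E1A and His-CtBP (5X stock 125 nM each) for 2 h, 37 °C. Beads (5X, 50 ug/mL) then 1 h, 37 °C, dark.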
G9a inh: qHTS Assay for Inhibitors of Histone Lysine Methyltransferase G9a; Histone-lysine N-methyltransferase EHMT2 (Homo sapiens), Q96KQ7; G9a H3K9 monomethylation, AlphaScreen, 2 h; Potency, µM (doses to about 102 µM), for the others: top-dose activity, negative = inhibition, hits mostly inhibitors; hit rate 8.8% among 350,000; AID 504332, 2011; also: potency is read from the fitted curve at half-maximal effect; % is scaled to controls: 0 for no effect and ±100 for the full control effect; nearly all actives have a fitted effect of over 75% in size
Target sequence (Q96KQ7 913-1193 limits assumed): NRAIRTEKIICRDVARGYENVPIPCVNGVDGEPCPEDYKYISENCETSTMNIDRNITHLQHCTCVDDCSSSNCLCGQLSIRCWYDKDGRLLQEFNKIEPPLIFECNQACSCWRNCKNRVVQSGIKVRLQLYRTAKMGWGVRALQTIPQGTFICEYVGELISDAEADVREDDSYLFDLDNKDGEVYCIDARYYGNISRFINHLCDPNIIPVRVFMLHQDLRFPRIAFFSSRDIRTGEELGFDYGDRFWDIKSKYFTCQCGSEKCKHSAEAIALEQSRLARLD
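Chemiluminescent proximity detection of H3K9 monomethylation, read after 10 min bead incubation in the dark. Reaction: 20 nM G9a, 500 nM biotin-H3K9 peptide, 20 uM SAM cofactor, 2 h, room temperature, following 15 min enzyme-compound preincubation.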
BAZ2B block: qHTS Assay for Inhibitors of BAZ2B; Potency, µM (highest dose often 114 µM), inactives show at the top dose activity change, negative = inhibition, hits mostly inhibitors; AlphaScreen BAZ2B-H3K14Ac peptide displacement; AID 504333, 2011; hit rate 4.4% among 360,000; also: potency is read from the fitted curve at half-maximal effect; % is scaled to controls: 0 for no effect and ±100 for the full control effect; nearly all actives have a fitted effect of over 60% in size
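Inhibition is scored as reduced AlphaScreen emission. The BAZ2B/b-H3(5-23)K14Ac complex (50 nM each) in PBS pH 7.4, 0.01% Tween-20 meets compound (up to 110 uM) for 30 min at RT before bead addition.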
JMJD2A Tudor inh: qHTS Assay for Inhibitors of JMJD2A-Tudor Domain. Lysine-specific demethylase 4A (Homo sapiens), O75164. AlphaScreen JMJD2A-Tudor / H3K4me3 peptide binding. Potency, µM (series often up to 114 µM), for the others: at the highest dose activity change, negative = inhibition, usual class: inhibitors. hit rate 4.4% among 390,000. AID 504339, 2011; also: potency is read from the fitted curve at half-maximal effect; % is scaled to controls: 0 for no effect and ±100 for the full control effect; nearly all actives have a fitted effect of over 50% in size
Six1-Eya2 inh: qHTS Assay for Inhibitors of the Six1/Eya2 Interaction; Homeobox protein SIX1 (Homo sapiens) + Protein phosphatase EYA2 (Homo sapiens), …; AlphaScreen GST-Six1/His-Eya2 binding, biochemical; stronger effect = lower value; activity change, % (concentration not given with the values); hit rate 0.56% among 360,000; in the data active = activity change below about -65%; inconclusive = mostly about -30% to -63%; also: % is scaled to controls: 0 for no effect and ±100 for the full control effect
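AlphaScreen luminescence read after one hour at 37 °C in darkness. Pin-transferred compounds met GST-Six1 and His-Eya2 protein (5X stock 250 nM/500 nM) plus glutathione donor and Ni-chelate acceptor beads (5X, 50 ug/mL).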
HP1b chromo inh: HTS for Inhibitors of HP1-beta Chromodomain Interactions with Methylated Histone Tails | Chromobox protein homolog 1 (Homo sapiens), P83916 | AlphaScreen HP1-beta / biotin-H3K9me3 peptide binding | Potency, µM (top dose mostly 114 µM), for inactives: top-dose activity change, negative = inhibition, actives largely listed as inhibitors | hit rate 0.56% among 390,000 | AID 540317, 2011; also: potency is read from the fitted curve at half-maximal effect; nearly all actives have a fitted effect of over 70% in size
Target sequence (P83916 whole entry, looked up): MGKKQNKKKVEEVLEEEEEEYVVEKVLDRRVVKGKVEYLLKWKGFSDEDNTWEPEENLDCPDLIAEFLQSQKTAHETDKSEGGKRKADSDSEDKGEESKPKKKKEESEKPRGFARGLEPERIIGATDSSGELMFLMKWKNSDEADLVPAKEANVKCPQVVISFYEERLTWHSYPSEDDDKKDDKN
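AlphaScreen: HP1-beta (50 nM) preformed 30 min with biotin-H3(1-18)K9me3 peptide (50 nM) in PBS pH 7.4, 0.01% Tween-20. Compound added for 30 min at RT, then streptavidin donor/nickel chelate acceptor beads (10 ug/mL) for 30 min.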
* = called active by the depositor; ? = inconclusive; nt = not tested or not shown; [ ] = remark or other dose. This is a sample that favours compounds with a hit; in the whole collection about 10% have one here. Unless noted, calls follow the shape of the dose curve; as a rule, active = well fitted inhibition curve with a large enough effect; inconclusive = small, poorly fitted or top-dose-only effect; inactive = no such curve, though single readings can be large or run the other way.

SMILES | CtBP-E1A inh | G9a inh | BAZ2B block | JMJD2A Tudor inh | Six1-Eya2 inh | HP1b chromo inh
O=C(Nc1nnc(-c2ccco2)o1)c1cccc2ccccc12 | -14 | 9% | ? | ? | -28 | 32%
Brc1ccc2[nH]cc(/C=N/N3CCCCC3)c2c1 | -8 | ? | 45µM* | 50µM* | -19 | ?
O=[N+]([O-])c1cc([As](=O)(O)O)ccc1O | 5 | -3%[12.7 µM] | -4% | 89µM* | -7 | 26%
CNC(C(=O)c1ccccc1)C(OC)c1ccc(C)cc1 (configuration not stated) | 4 | 45µM* | -2% | -28% | -2 | 32%
C=Cn1ccnc1P(=S)(c1nccn1C=C)c1nccn1C=C | -91* | -33%[59 µM] | -28% | ? | ? | 38%
O=C(Oc1ccccc1)c1ccccc1C(=O)Oc1ccccc1 | 34 | nt | nt | 102% | 29 | 170%
Cc1ccc(N)cc1C | 3 | nt | nt | -12% | 1 | 19%
CCN(CC)c1ccc(CN(C)CCc2ccc(OC)c(OC)c2)cc1 | -24 | ? | 45µM* | 10µM* | -26 | ?
COc1cccc(NC(=O)Cn2cc(C(=O)c3ccccc3)c3ccccc32)c1 | nt | -11%[59 µM] | -17% | -26% | nt | 16%
Cc1ccc(C(=O)COC(=O)c2cccc(NC(=O)c3ccc(Br)cc3)c2)cc1 | nt | ? | 1% | -13% | nt | 31%
O=C(N/N=C/c1c(O)n(-c2cccc3ccccc23)c(=O)[nH]c1=O)c1ccncc1 | ? | 6% | 79µM* | 50µM* | ? | 34%
COc1cc(OC2CCN(C(C)=O)CC2)ccc1C(=O)N1CCC(N2C(=O)OCc3ccccc32)CC1 | nt | 33%[59 µM] | nt | nt | nt | nt
CCCC(=O)Nc1ccc(N2CCN(CC)CC2)c(Cl)c1 | 10 | -1%[12.7 µM] | -20% | -5%[57.1 µM] | 6 | 58%
COc1ccc(/C=C2\C(=O)NC(=S)N(C)C2=O)cc1C | 3 | nt | ? | 4µM* | ? | 8.9µM*
O=Cc1ccc(O)c(O)c1 | -2 | ? | 56µM* | 22µM* | 5 | 28%
N#CC(C#N)=NNc1ccc(-n2ccc(C(F)(F)F)n2)cc1 | 1 | 32µM* | 32µM* | ? | -7 | -18%
CCN(CC)S(=O)(=O)c1ccc(NN=C(C#N)C#N)cc1 | -3 | ? | ? | ? | -11 | ?
O=C1NC(=O)N(c2ccc(F)cc2)C(=O)/C1=C/c1ccc(N2CCOCC2)cc1 | 19 | 40µM* | 1% | -2% | 1 | 30%
CCN1C[C@@]2(C)CC[C@@H](OC)[C@@]34C2C(O)[C@@]2(OCO[C@]25CC(OC)C2C[C@@]3(O)C5C2O)C14 (some centres not stated) | nt | -1%[2.33 µM] | nt | nt | nt | nt
CCc1ccc(NC(=O)c2ccc(F)c(S(=O)(=O)N3CCC4(CC3)OCCO4)c2)cc1 | nt | 6%[59 µM] | -1% | -13% | nt | 45%
CCCCCCC(=O)O[C@H]1CC[C@H]2[C@@H]3CCC4CC(=O)C=C(C)[C@]4(C)[C@H]3CC[C@]12C (some centres not stated) | nt | 6%[12.7 µM] | nt | nt | nt | nt
COc1ccc(CCCc2nnc(SCC(=O)Nc3ccc(C)c(C)c3)o2)cc1 | -23 | 22µM* | -26% | ? | 1 | 3%
COC(=O)C1=C(c2ccccc2OCc2ccccc2)C[C@@H]2CC[C@H]1N2C(=O)NCc1ccc(N(C)C)cc1 | ? | -6%[0.501 µM] | 28µM* | 20µM* | ? | -23%
O=C(N/N=C/c1c(O)n(CCC2=CCCCC2)c(=S)[nH]c1=O)c1ccccc1 | -28 | ? | -5% | ? | -30 | 17%
COc1ccc(NC(=O)CSc2nc(-c3ccco3)cc(C(F)(F)F)n2)cc1OC | nt | -4%[59 µM] | -2% | -3% | nt | 47%
SMILES | CtBP-E1A inh | G9a inh | BAZ2B block | JMJD2A Tudor inh | Six1-Eya2 inh | HP1b chromo inh
O=[N+]([O-])c1ccc(-c2ccc(C=Nc3cccc4ccccc34)o2)cc1 | 3 | 6.3µM* | 40µM* | 16µM* | ? | ?
Cc1ccsc1/C=C1\C(=O)NC(=S)N(C)C1=O | nt | 7.9µM* | ? | 89µM* | -5 | 6%
CCOC(=O)c1ccc2c(c1)n(CCO)c(C)[n+]2CC | -3 | 35µM* | 10% | 50µM* | 1 | 19%
CN(C)c1ccccc1 | 3 | nt | nt | nt | 7 | nt
S=C(Nc1ccc(Cl)cc1)N1CCOCC1 | 0 | nt | nt | -6% | 2 | 46%
COc1cccc(NC(=O)c2ccc[n+](C)c2)c1 | nt | 40µM* | -25% | ? | 4 | 39%
C=CCN1C(=O)NC(=O)/C(=C/c2ccc(OC)c(COc3ccc(NC(C)=O)cc3)c2)C1=O | -10 | nt | -9% | -23% | -5 | 30%
CCOc1ccccc1-n1c(O)c(C=NCc2ccc3c(c2)OCO3)c(=O)[nH]c1=O | -3 | -6% | 8% | 12% | -2 | 22%
C=CCN1C(=O)/C(=C/c2ccc(Br)s2)C(=O)NC1=S | nt | 3.2µM* | 56µM* | 45µM* | 3 | -13%
CC(=O)OC1CC(OC(C)=O)[C@]2(C)C(CC(OC(C)=O)[C@]3(C)C2CC[C@@]2(C)C(c4ccoc4)C(=O)C4O[C@]432)C1(C)C (some centres not stated) | nt | -41%[2.33 µM] | nt | nt | nt | nt
CC(C)=CCCC1(C)C=Cc2c(O)c3c(c(CC=C(C)C)c2O1)OC12C(=CC4CC1C(C)(C)OC2(C/C=C(/C)C(=O)O)C4=O)C3=O (configuration not stated) | nt | -39%[2.33 µM] | nt | nt | nt | nt
COc1ccc2[nH]cc(CCN=C(NC(=O)c3ccccc3OC)Nc3nc(C)cc(C)n3)c2c1 | nt | ? | 25µM* | ? | nt | -4%
O=[N+]([O-])c1ccc(O)c([N+](=O)[O-])c1 | 2 | -49%[2.33 µM] | nt | ? | 2 | 18%
COC(=O)C1=C(c2ccc(F)cc2OCc2ccccc2)C[C@@H]2CC[C@H]1N2C(=O)NCc1ccc(N(C)C)cc1 | -12 | 19%[2.33 µM] | 10µM* | 22µM* | ? | ?
O=C(CSC(=S)N1CCCC1)N/N=C/c1c(O)[nH]c(=S)[nH]c1=O | -93* | nt | nt | 56µM* | -91* | 33%
Cc1cc(C)n(-c2ccc(NN=C(C#N)C#N)cc2)n1 | nt | nt | 32µM* | ? | 1 | 2%
COC(=O)C1=C(c2cccc(OCc3ccccc3)c2)C[C@@H]2CC[C@H]1N2C(=O)NCc1ccc(N(C)C)cc1 | ? | -7%[2.33 µM] | 10µM* | 20µM* | ? | ?
O=C1c2ccccc2C(=O)N1SC1CCCCC1 | -2 | 2µM* | 2% | ? | 0 | -8%
Cn1c(=O)n(C)c2cc(N3CCCC3)c(NC(=O)Nc3ccccc3)cc21 | nt | -34%[59 µM] | 50µM* | -22% | nt | 6%
